Measured values reported in the supplement of paper PMC6555819.

Tests used:
Assay in all cases: PBM binding z-score (relative to random genomic background probes); higher = stronger binding; sequences stand for … in GC…GCGATTGACAGCGTAGAATGAAGG
[1] = test system: PPARg:RXRa DBDmut IVT, anti-RXR (DBD mutation: RXRa K156A/R161A, NR concentration 270 nM, RXRa partner concentration 90 nM)
Procedure, shortened: (§1)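 Binding z-scores were set against random background probes. The data came from custom Agilent 4×180K protein-binding microarrays carrying double-stranded probes with 34-nt variable regions, incubated 1 h with ligand-free nuclear receptor dimers. Partner-specific antibodies detected binding, and scanned fluorescence was regression-normalized.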

[2] = test system: PPARg:RXRa IVT, anti-PPARg (NR concentration 270 nM, RXRa partner concentration 90 nM)
Procedure, shortened: as §1

[3] = test system: PPARg DBDmut:RXRa IVT, anti-PPARg (DBD mutation: PPARg1 K132A/R137A, NR concentration 270 nM, RXRa partner concentration 90 nM)
Procedure, shortened: as §1

[4] = test system: PPARg DBDmut IVT, anti-PPARg (DBD mutation: PPARg1 K132A/R137A, NR concentration 270 nM)
Procedure, shortened: as §1

[5] = test system: PPARg homodimer (NR concentration 180 nM)
Procedure, shortened: as §1

[6] = test system: PXR:RXRa (NR concentration 270 nM, RXRa partner concentration 90 nM)
Procedure, shortened: as §1

[7] = test system: PXR homodimer (NR concentration 270 nM)
Procedure, shortened: as §1

[8] = test system: RARa:RXR (NR concentration 270 nM, RXRa partner concentration 90 nM)
Procedure, shortened: as §1

[9] = test system: RARa homodimer (NR concentration 270 nM)
Procedure, shortened: as §1

[10] = test system: RARb:RXRa (NR concentration 270 nM, RXRa partner concentration 90 nM)
Procedure, shortened: as §1

CCTTACGGGTCAAGTTTATAGCACGGGTGGTACG gave a PBM binding z-score [1] of 2.03, a PBM binding z-score [2] of 3.32 and a PBM binding z-score [3] of 1.11. It also gave a PBM binding z-score [4] of -0.333, a PBM binding z-score [5] of 4.02 and a PBM binding z-score [6] of 3.89. It also gave a PBM binding z-score [7] of 0.698, a PBM binding z-score [8] of 4.34 and a PBM binding z-score [9] of 1.46. For the same sequence, the PBM binding z-score [10] was 4.19.

For GGAACGAGGGCATTAGAGTTGATAGCATGGCGAT, the PBM binding z-score [1] was 3.06, the PBM binding z-score [2] was 2.02 and the PBM binding z-score [3] was -0.0353. For the same sequence, the PBM binding z-score [4] was -0.143, the PBM binding z-score [5] was 0.508 and the PBM binding z-score [6] was 3.02. The PBM binding z-score [7] was 0.854, the PBM binding z-score [8] was 0.328 and the PBM binding z-score [9] was -0.0747. The PBM binding z-score [10] was 1.79.

CCTATTAGTTGACCAGAAGGGCAACCGAAGCTCG gave a PBM binding z-score [1] of 0.319, a PBM binding z-score [2] of 0.518 and a PBM binding z-score [3] of -0.0786. For the same sequence, the PBM binding z-score [4] was 0.481, the PBM binding z-score [5] was 1.64 and the PBM binding z-score [6] was 0.463. The PBM binding z-score [7] was 0.906, the PBM binding z-score [8] was 0.452 and the PBM binding z-score [9] was 2.07. It also gave a PBM binding z-score [10] of 1.61.

TAGCCTAGGTCAGATCGAGCCAGTATACGCTATA was tested, and the PBM binding z-score [1] was 0.497, the PBM binding z-score [2] was 1.39 and the PBM binding z-score [3] was -0.253. For the same sequence, the PBM binding z-score [4] was -0.42, the PBM binding z-score [5] was -0.43 and the PBM binding z-score [6] was 0.136. It also gave a PBM binding z-score [7] of -0.429, a PBM binding z-score [8] of 0.664 and a PBM binding z-score [9] of -0.528. For the same sequence, the PBM binding z-score [10] was 2.81.

In the case of CGAACTAGGTCATTGACAGGACAGTGTATAGTAA, the PBM binding z-score [1] is reported as 7.92, the PBM binding z-score [2] is reported as 8.25 and the PBM binding z-score [3] is reported as 2.44. For the same sequence, the PBM binding z-score [4] was 1.65, the PBM binding z-score [5] was 2.13 and the PBM binding z-score [6] was 1.67. It also gave a PBM binding z-score [7] of 0.281, a PBM binding z-score [8] of 2.47 and a PBM binding z-score [9] of 0.571. It also gave a PBM binding z-score [10] of 3.63.

Sequence CCGACTGGGGCATAGGTTACCATACTCAGTACGA has a PBM binding z-score [1] of 2.91, a PBM binding z-score [2] of 4.3 and a PBM binding z-score [3] of -0.132. It also gave a PBM binding z-score [4] of -0.537, a PBM binding z-score [5] of 0.866 and a PBM binding z-score [6] of 0.141. The PBM binding z-score [7] was -0.441, the PBM binding z-score [8] was 0.637 and the PBM binding z-score [9] was -0.24. It also gave a PBM binding z-score [10] of 0.735.

For TCTTGTCGATCAACAGGAGGTTAAGAAAGATCGA, the PBM binding z-score [1] was 0.771, the PBM binding z-score [2] was 0.105 and the PBM binding z-score [3] was -0.14. It also gave a PBM binding z-score [4] of -0.175, a PBM binding z-score [5] of -0.727 and a PBM binding z-score [6] of 0.727. The PBM binding z-score [7] was -0.0541, the PBM binding z-score [8] was 0.726 and the PBM binding z-score [9] was 0.067. For the same sequence, the PBM binding z-score [10] was 0.397.

With TCTTGTCGATCAAGCAGGTTAAGAAAGCCTGAGT the PBM binding z-score [1] was 0.974, the PBM binding z-score [2] was 0.231 and the PBM binding z-score [3] was -0.395. For the same sequence, the PBM binding z-score [4] was 0.403, the PBM binding z-score [5] was -0.519 and the PBM binding z-score [6] was 0.505. The PBM binding z-score [7] was -0.0537, the PBM binding z-score [8] was 0.33 and the PBM binding z-score [9] was -0.429. For the same sequence, the PBM binding z-score [10] was 0.222.

CCTACTGGGCCAAAGGTTATTGATTCCAATGCTC gave a PBM binding z-score [1] of 5.27, a PBM binding z-score [2] of 5.88 and a PBM binding z-score [3] of 0.256. The PBM binding z-score [4] was -0.287, the PBM binding z-score [5] was 0.925 and the PBM binding z-score [6] was 1.39. The PBM binding z-score [7] was 0.0532, the PBM binding z-score [8] was 2.34 and the PBM binding z-score [9] was -0.256. The PBM binding z-score [10] was 1.53.

For ACTTACGGGTCAACGAGGTAATAGCACGCGTATA, the PBM binding z-score [1] was 3.55, the PBM binding z-score [2] was 4.22 and the PBM binding z-score [3] was 1.27. The PBM binding z-score [4] was 1.43, the PBM binding z-score [5] was 2.86 and the PBM binding z-score [6] was 3.81. The PBM binding z-score [7] was 0.484, the PBM binding z-score [8] was 4.62 and the PBM binding z-score [9] was 0.585. The PBM binding z-score [10] was 4.15.

Work on ACTAGCAGGCCAAGGTTGGGTCACTCAAACAAAG yielded a PBM binding z-score [1] of 0.282, a PBM binding z-score [2] of 0.868 and a PBM binding z-score [3] of -0.95. The PBM binding z-score [4] was -1.46, the PBM binding z-score [5] was 0.597 and the PBM binding z-score [6] was 0.524. It also gave a PBM binding z-score [7] of -0.493, a PBM binding z-score [8] of 1.24 and a PBM binding z-score [9] of -0.93. It also gave a PBM binding z-score [10] of 1.69.

With CCGACTGGGGCAGAAAGGTTACCATGCCATCCGG the PBM binding z-score [1] was 1.38, the PBM binding z-score [2] was 2.43 and the PBM binding z-score [3] was -1.53. For the same sequence, the PBM binding z-score [4] was -1.09, the PBM binding z-score [5] was 0.386 and the PBM binding z-score [6] was 0.882. The PBM binding z-score [7] was -0.381, the PBM binding z-score [8] was 1.61 and the PBM binding z-score [9] was -0.141. For the same sequence, the PBM binding z-score [10] was 2.
